Data published in the supplement of paper PMC10412459.

System: K562 SF3B1 K700E vs K562 SF3B1 WT
Test: surviving fraction ratio K562 SF3B1 K700E / K562 SF3B1 WT (each relative to DMSO); higher = less selective killing of SF3B1 K700E cells
Conditions: 5 days
Procedure: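 Drug-sensitivity screen of an in-house 80-compound library in isogenic K562 SF3B1 K700E versus SF3B1 WT cells. 250 cells/well in 384-well plates were exposed 24 h after seeding to 0.5-1000 nM compound for 5 days, and viability was read by CellTiter-Glo. Surviving fraction is relative to DMSO, and the value is the ratio of surviving fraction in K700E to WT cells; the paper calls ratio <0.6 with P<0.01 selective.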

SMILES	surviving fraction ratio K562 SF3B1 K700E / K562 SF3B1 WT (0.5nM)	surviving fraction ratio K562 SF3B1 K700E / K562 SF3B1 WT (1nM)	surviving fraction ratio K562 SF3B1 K700E / K562 SF3B1 WT (5nM)	surviving fraction ratio K562 SF3B1 K700E / K562 SF3B1 WT (10nM)	surviving fraction ratio K562 SF3B1 K700E / K562 SF3B1 WT (50nM)	surviving fraction ratio K562 SF3B1 K700E / K562 SF3B1 WT (100nM)	surviving fraction ratio K562 SF3B1 K700E / K562 SF3B1 WT (500nM)	surviving fraction ratio K562 SF3B1 K700E / K562 SF3B1 WT (1000nM)
C=CCNC1=C2C[C@@H](C)C[C@H](OC)[C@H](O)[C@@H](C)/C=C(\C)[C@H](OC(N)=O)[C@@H](OC)/C=C\C=C(/C)C(=O)NC(=CC1=O)C2=O	1.01	0.993	0.811	0.776	0.41	1.81	1.31	1.24
CCn1c(C(=O)N(C2CC2)C2CC2)cc2c3c(ncn3C)c(Nc3cc(C)n(C)n3)nc21	0.923	0.951	1	0.938	0.82	0.801	0.844	0.893
O=C(O)CC[C@H]1CC[C@@](c2cc(F)ccc2F)(S(=O)(=O)c2ccc(Cl)cc2)CC1	0.908	1.04	0.989	0.805	0.852	0.975	0.932	1.04
Oc1nc(-c2ccc(C(F)(F)F)cc2)nc2c1CSCC2	1.15	0.906	0.867	0.822	1.35	1.11	1.15	0.958
COc1ccc(-c2cc3c(C)nc(N)nc3n([C@H]3CC[C@H](OCCO)CC3)c2=O)cn1	1.06	1.14	0.92	1	0.958	0.868	1.37	1.58
